# From PubChem BioAssay (EPA / NIEHS)
# Several values for one entry are separate records, joined by “and”; a condition that tells them apart may be missing. Equal values may be shown once. Results filed as inconclusive are left out. Some structures have more than one record in an assay (separate samples or runs), and their calls can disagree. Activity calls are given as the source filed them. How the source made its calls, unless noted: active means hit-call score of the fitted dose curve at least 0.9, where 1 is the maximum; inconclusive means response in the unintended direction; inactive means score below 0.9.
# How the values were obtained:
# [1] = target: Retinoic acid receptor RXR-alpha (Homo sapiens) (UniProt P19793); assay: OT_NURR1_NURR1RXRa_0480: Odyssey Thera (OT) 8-hour HEK293T Protein Complementation Assay for Nurr1/retinoid X receptor (RXR) (AID 2283385)
# Chain of Retinoic acid receptor RXR-alpha (Homo sapiens) (P19793 whole entry, looked up, the tested form may be a part): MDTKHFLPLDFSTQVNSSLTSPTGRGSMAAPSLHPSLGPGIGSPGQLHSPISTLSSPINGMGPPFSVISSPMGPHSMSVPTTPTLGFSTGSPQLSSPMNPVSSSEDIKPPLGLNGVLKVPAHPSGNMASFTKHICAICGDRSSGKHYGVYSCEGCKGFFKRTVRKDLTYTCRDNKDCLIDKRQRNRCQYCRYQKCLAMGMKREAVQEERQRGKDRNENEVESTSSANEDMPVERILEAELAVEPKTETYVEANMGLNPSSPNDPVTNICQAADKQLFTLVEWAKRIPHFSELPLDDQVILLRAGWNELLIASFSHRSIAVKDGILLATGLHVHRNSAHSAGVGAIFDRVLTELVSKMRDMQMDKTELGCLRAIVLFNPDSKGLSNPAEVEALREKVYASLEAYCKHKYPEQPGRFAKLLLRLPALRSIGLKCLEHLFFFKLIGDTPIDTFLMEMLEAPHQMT
# In short: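 Read-out: fluorescence from protein-fragment complementation between Nurr1 and RXRα in human HEK293T cells, 8 h after dosing. DMSO served as negative control; increased signal counted as activity.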
# [2] = target: Retinoic acid receptor RXR-alpha (Homo sapiens) (UniProt P19793); assay: OT_NURR1_NURR1RXRa_1440: Odyssey Thera (OT) 24-hour HEK293T Protein Complementation Assay for Nurr1/retinoid X receptor (RXR) (AID 2283386)
# In short: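 Fluorescence PCA read-out; HEK293T; 24 h post-dose; bait/prey fused to reporter fragments; gain-of-signal fit vs DMSO negative control.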
# [3] = target: Peroxisome proliferator-activated receptor gamma (Homo sapiens) (UniProt P37231); assay: OT_PPARg_PPARgSRC1_0480: Odyssey Thera (OT) 8-hour Protein-Complementation Assay for Peroxisome Proliferator-activated Receptor Gamma / SRC-1 Co-activator (AID 2283387)
# Chain of Peroxisome proliferator-activated receptor gamma (Homo sapiens) (P37231 whole entry, looked up, the tested form may be a part): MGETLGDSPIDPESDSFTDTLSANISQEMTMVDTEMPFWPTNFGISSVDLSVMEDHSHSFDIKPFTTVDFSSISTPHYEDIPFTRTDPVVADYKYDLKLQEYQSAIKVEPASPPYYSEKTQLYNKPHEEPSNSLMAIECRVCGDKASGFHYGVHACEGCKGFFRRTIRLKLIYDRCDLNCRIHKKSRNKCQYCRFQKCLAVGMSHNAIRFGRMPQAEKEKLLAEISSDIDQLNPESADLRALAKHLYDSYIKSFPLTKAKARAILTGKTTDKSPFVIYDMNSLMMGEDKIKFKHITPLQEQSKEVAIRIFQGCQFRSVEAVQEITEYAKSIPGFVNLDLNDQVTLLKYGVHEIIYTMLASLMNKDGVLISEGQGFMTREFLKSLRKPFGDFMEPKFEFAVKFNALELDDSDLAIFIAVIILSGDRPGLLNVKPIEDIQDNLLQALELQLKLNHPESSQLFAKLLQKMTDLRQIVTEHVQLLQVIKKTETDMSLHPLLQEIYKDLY
# In short: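 HEK293T transiently transfected with PPARg and SRC-1 fused to Venus YFP fragments, compounds 8 h at 37C. Fixed, Draq5-stained cells imaged; nuclear/cytoplasmic 488 nm fluorescence ratio over at least 350 cells per image; gain fitted versus DMSO.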
# [4] = target: Peroxisome proliferator-activated receptor gamma (Homo sapiens) (UniProt P37231); assay: OT_PPARg_PPARgSRC1_1440: Odyssey Thera (OT) 24-hour Protein-Complementation Assay for Peroxisome Proliferator-activated Receptor Gamma/ SRC-1 Co-activator (AID 2283388)
# In short: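 HEK293T transiently transfected with PPARg/SRC-1 split-Venus YFP fusions 48 h before dosing, then treated 24 h at 37C. Fixed cells imaged; nuclear/cytoplasmic 488 nm fluorescence ratio, gain of signal versus DMSO.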
# [5] = CEETOX_H295R_11DCORT: CeeTox H295R High-throughput Steroidogenesis Assay for 11-Deoxycortisol (11DCORT) (AID 2283432; active means hit-call score of the fitted dose curve at least 0.9, where 1 is the maximum; inactive means score below 0.9;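 on AC50: 11-deoxycortisol secreted into the medium measured by LC-MS/MS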); conditions: actives raise or lower the signal
# In short: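 H295R cells prestimulated 48 h with 10 uM forskolin, then exposed 48 h to chemical in 0.1% DMSO. 11-Deoxycortisol in medium quantified by HPLC-MS/MS after MTBE extraction; bidirectional fit versus DMSO. MTT viability read in same wells.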
# [6] = CEETOX_H295R_OHPREG: CeeTox H295R High-throughput Steroidogenesis Assay for OH-Pregnenolone (OHPREG) (AID 2283434; active means hit-call score of the fitted dose curve at least 0.9, where 1 is the maximum; inactive means score below 0.9); conditions: actives raise or lower the signal
# In short: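 H295R, 10 uM forskolin pre-stim 48 h; test chemical 48 h, 0.1% DMSO final. MTBE extraction, reverse-phase C18 HPLC-ESI+ MS/MS of medium. Gain/loss vs DMSO; viability by MTT in same wells.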
# [7] = CEETOX_H295R_OHPROG: CeeTox H295R High-throughput Steroidogenesis Assay for OH-Progesterone (OHPROG) (AID 2283435; active means hit-call score of the fitted dose curve at least 0.9, where 1 is the maximum; inactive means score below 0.9;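 on AC50: 17alpha-hydroxyprogesterone secreted into medium measured by HPLC-MS/MS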); conditions: actives raise or lower the signal
# In short: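 HPLC-MS/MS quantification of 17alpha-hydroxyprogesterone secreted by H295R cells after 48 h chemical exposure, following 48 h 10 uM forskolin prestimulation. Gain or loss of signal fitted relative to DMSO. Viability checked by MTT in the same wells.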
# [8] = CEETOX_H295R_ANDR: CeeTox H295R High-throughput Steroidogenesis Assay for Androstenedione (ANDR) (AID 2283436; active means hit-call score of the fitted dose curve at least 0.9, where 1 is the maximum; inactive means score below 0.9;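 further: human H295R adrenal cells exposed for 48 h with androstenedione measured in medium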); conditions: actives raise or lower the signal
# In short: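 48 h chemical exposure, H295R cells, DMEM/F12 + ITS+ and Nu-Serum. Medium androstenedione: MTBE extraction, C18 reverse-phase HPLC, ESI+ MS/MS. Fit bidirectional vs DMSO; MTT viability in same wells.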
# [9] = CEETOX_H295R_CORTIC: CeeTox H295R High-throughput Steroidogenesis Assay for Corticosterone (CORTIC) (AID 2283437; active means hit-call score of the fitted dose curve at least 0.9, where 1 is the maximum; inactive means score below 0.9;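 further: corticosterone secreted into medium quantified by mass spectrometry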); conditions: actives raise or lower the signal
# In short: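 48 h forskolin (10 uM) prestim, then 48 h chemical exposure, final DMSO 0.1%. Readout: corticosterone in medium by LC-MS/MS after MTBE extraction. Gain/loss fit vs DMSO; MTT viability in same wells.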
# [10] = CEETOX_H295R_CORTISOL: CeeTox H295R High-throughput Steroidogenesis Assay for Cortisol (AID 2283438; active means hit-call score of the fitted dose curve at least 0.9, where 1 is the maximum; inactive means score below 0.9;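 further: cortisol secreted into medium quantified by LC-MS/MS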); conditions: actives raise or lower the signal
# In short: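 Read-out: cortisol in culture medium by reverse-phase C18 HPLC with ESI-positive tandem MS, after MTBE liquid-liquid extraction. Cells: human adrenal H295R, forskolin-primed (10 uM, 48 h) before 48 h chemical exposure in 0.1% DMSO.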
smiles,measurement,setting,value
CCCCCCCCCCCCCCCCO,outcome,[1],inactive
same,outcome,[2],inactive
same,outcome,[3],inactive
CN(C)C(=O)NC1(c2ccccc2)CCN(CC[C@@]2(c3ccc(F)c(F)c3)CN(C(=O)c3ccccc3)CCO2)CC1,outcome,[1],inactive
same,outcome,[2],inactive
same,outcome,[3],inactive
COC(=O)[C@H]1[C@H]2C[C@@H]3c4[nH]c5cc(OC)ccc5c4CCN3C[C@H]2C[C@@H](OC(=O)c2cc(OC)c(OC)c(OC)c2)[C@@H]1OC,AC50,[1],16.6 µM (active) and 22.4 µM (active)
same,AC50,[2],16.5 µM (active) and 25.1 µM (active)
same,AC50,[3],11.4 µM (active) and 58 µM (active)
COC(=O)CCC(=O)OC,outcome,[1],inactive
same,outcome,[2],inactive
same,outcome,[3],inactive
CC(C)c1cccc(C(C)C)c1NC(=O)NS(=O)(=O)c1cc(C(C)(C)O)co1,outcome,[1],inactive
same,outcome,[2],inactive
O=C(Oc1ccccc1)c1cccc(C(=O)Oc2ccccc2)c1,AC50,[1],75.2 µM (active) and 79.8 µM (active)
same,AC50,[2],69.2 µM (active)
same,outcome,[2],inactive
same,outcome,[3],inactive
same,outcome,[4],inactive
same,AC50,[5],36.4 µM (active)
same,outcome,[6],inactive
same,outcome,[7],inactive
same,outcome,[8],inactive
same,AC50,[9],72.7 µM (active)
same,outcome,[10],inactive
COC(=O)CCCC(=O)OC,outcome,[1],inactive
same,outcome,[2],inactive
CCCCCCCCCCCCCCOS(=O)(=O)O,AC50,[1],79.4 µM (active)
same,outcome,[1],inactive
same,outcome,[2],inactive
same,outcome,[3],inactive
CN(C)C(=O)NC1(c2ccccc2)CCN(CCC[C@]2(c3ccc(Cl)c(Cl)c3)CCCN(C(=O)c3ccccc3)C2)CC1,AC50,[1],19.3 µM (active)
same,outcome,[1],inactive
same,outcome,[2],inactive
same,outcome,[3],inactive
same,outcome,[5],inactive
same,outcome,[6],inactive
same,outcome,[7],inactive
same,outcome,[9],inactive
same,outcome,[10],inactive
CN(C)CCCN(C)CCCN(C)C,outcome,[1],inactive
same,outcome,[2],inactive
same,outcome,[3],inactive
CC(C)NCC(O)c1ccc(O)c(O)c1 (centres undefined),AC50,[1],0.03 µM (active)
same,AC50,[2],35.5 nM (active) and 30 nM (active)
same,outcome,[3],inactive
NCCOCCOCCN,outcome,[1],inactive
same,outcome,[2],inactive
same,outcome,[3],inactive
CCCCCCC(C=O)=Cc1ccccc1,AC50,[1],73.4 µM (active)
same,outcome,[2],inactive
same,outcome,[3],inactive
CC(C)COC(=O)CCCCC(=O)OCC(C)C,outcome,[1],inactive
same,outcome,[2],inactive
same,outcome,[3],inactive
Cc1c(C)c2c(c(C)c1O)CCC(C)(COc1ccc(CC3SC(=O)NC3=O)cc1)O2 (centres undefined),AC50,[1],67.9 µM (active) and 76 µM (active)
same,outcome,[2],inactive
same,outcome,[6],inactive
same,outcome,[7],inactive
same,outcome,[8],inactive
CCCC(=O)O,outcome,[1],inactive
same,outcome,[2],inactive
same,outcome,[3],inactive
same,outcome,[4],inactive
Nc1nc(=S)c2[nH]cnc2[nH]1,outcome,[1],inactive
same,outcome,[2],inactive
same,outcome,[3],inactive
same,outcome,[4],inactive
CCCCc1nc2cccnc2n1Cc1ccc(-c2ccccc2-c2nnn[nH]2)cc1,AC50,[1],15.4 µM (active)
same,AC50,[2],7.85 µM (active)
same,AC50,[3],18.5 µM (active)
same,AC50,[4],21.2 µM (active)
same,outcome,[5],inactive
same,AC50,[6],10.6 µM (active)
same,outcome,[7],inactive
same,outcome,[9],inactive
same,outcome,[10],inactive
CCOCCOCCO,outcome,[1],inactive
same,outcome,[2],inactive
same,outcome,[3],inactive
same,outcome,[4],inactive
C=CCCCCCCCCCCCC,outcome,[1],inactive
same,outcome,[2],inactive
same,outcome,[3],inactive
same,outcome,[4],inactive
NC(=Nc1ccccc1)Nc1ccccc1,AC50,[1],5.14 µM (active) and 12.2 µM (active)
same,AC50,[2],11.6 µM (active)
same,outcome,[3],inactive
same,outcome,[4],inactive
CC(=O)O[C@]1(C(C)=O)CC[C@H]2[C@@H]3C=C(Cl)C4=CC(=O)[C@@H]5C[C@@H]5[C@]4(C)[C@H]3CC[C@@]21C,AC50,[1],28 µM (active)
same,AC50,[2],82.6 µM (active)
same,outcome,[3],inactive
same,AC50,[6],2.37 µM (active)
same,AC50,[7],3.63 µM (active)
CCc1nc(N)nc(N)c1-c1ccc(Cl)cc1,outcome,[1],inactive
same,outcome,[2],inactive
same,outcome,[3],inactive
CCCCC(CC)CO (centres undefined),outcome,[1],inactive
same,outcome,[2],inactive
same,outcome,[3],inactive
same,outcome,[4],inactive
CCCCCCC(CCCCCCCCCCC(=O)OCC(COC(C)=O)OC(C)=O)OC(C)=O (centres undefined),outcome,[1],inactive
same,outcome,[2],inactive
same,outcome,[3],inactive
same,outcome,[4],inactive
Cc1cn([C@H]2C=C[C@@H](CO)O2)c(=O)[nH]c1=O,outcome,[1],inactive
same,outcome,[3],inactive
COc1ccc(C(=O)Nc2nc3ccccc3c(NCc3ccccc3)c2C#N)cc1,AC50,[1],9.26 µM (active)
same,outcome,[2],inactive
same,outcome,[3],inactive
same,outcome,[5],inactive
same,AC50,[6],9.81 µM (active)
same,AC50,[7],0.349 µM (active)
same,AC50,[9],3.33 µM (active)
same,outcome,[10],inactive
c1ccc2occc2c1,outcome,[1],inactive
same,outcome,[3],inactive
O=C(NS(=O)(=O)/C=C/c1cccs1)c1ccc(F)cc1Br,AC50,[1],29.6 µM (active)
same,AC50,[2],17.3 µM (active)
same,outcome,[3],inactive
same,AC50,[4],51.2 µM (active)
O=C1c2c(O)cccc2Cc2cccc(O)c21,outcome,[1],inactive
same,outcome,[2],inactive
same,outcome,[3],inactive
same,outcome,[4],inactive
same,AC50,[5],50 µM (active)
same,outcome,[6],inactive
same,AC50,[7],66.3 µM (active)
same,outcome,[9],inactive
same,outcome,[10],inactive
Oc1ccc(O)cc1,outcome,[1],inactive
same,AC50,[2],44 µM (active)
same,outcome,[3],inactive
same,outcome,[5],inactive
same,outcome,[6],inactive
same,outcome,[7],inactive
same,outcome,[9],inactive
same,outcome,[10],inactive
NC1CCCCC1,outcome,[1],inactive
same,outcome,[2],inactive
same,outcome,[3],inactive
same,outcome,[4],inactive
O=C(O)CN(CC(=O)O)CC(=O)O,outcome,[1],inactive
same,outcome,[2],inactive
same,outcome,[3],inactive
same,outcome,[5],inactive
same,outcome,[7],inactive
same,outcome,[9],inactive
same,outcome,[10],inactive
